A selection: hits, their analogues and other compounds. The true share with any hit is near 4.7%.
TROY NFkB inh = blocks TROY-dependent signaling in reporter cells | inhibition, % at 10 µM | AID 1347056 | 360,000 tested, 0.98% active | Q293 LMP1-TROYcd NF-kB luciferase reporter, 4 h;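 active means compounds whose plate-normalised and pattern-corrected inhibition of the luciferase reporter signal at the single screening dose is 50% or more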
LMP1 NFkB inh = inhibitors of Epstein-Barr LMP1-induced NF-kappaB reporter; inhibition, % at 12.5 µM; LMP1-induced NF-kappaB luciferase reporter cells, luminescence; 350,000 tested, 0.69% active; in the data active means inhibition above about 41%;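 further: 0% = neutral control wells and 100% = reference inhibitor control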
HSF1 inhib = HSF1 inhibition. NIH3T3-HGL HSE-luciferase, MG132-induced, luminescence 8 h; hits give low values. activity change, negative = inhibition, % at 7.5 µM (by protocol). 300,000 tested, 0.77% active;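 active means more than half of replicate wells show activity change below -50%, luminescence cut by over half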;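 further: luciferase reports HSF-1 transcriptional activity via heat shock element; 0% = median of DMSO wells and -100% = zero luminescence signal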
HSF1 activator = increases HSF-1 driven luciferase reporter signal. NIH3T3-HGL HSF-1 luciferase reporter, MG132, 8 h; 100% = twice DMSO control signal. activation, % at 9 µM. 300,000 tested, 1.7% active. AID 504408;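 active means mean replicate activation of at least 50% with a set share of replicates each reaching 50%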;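 further: 0% = median of the neutral control wells and 100% = twice that signal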
HSP90 refold inh = inhibitors of HSP90 luciferase refolding in rabbit reticulocyte lysate; luciferase refolding luminescence, 3 h; inhibition, % at 5.6 µM; 290,000 tested, 0.91% active;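 active means inhibition above the screen-wide mean plus 3 SD, computed separately per campaign, cut at about 16% in these data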;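 further: 0% = DMSO wells and 100% = 60 µM geldanamycin wells; inhibitors lower the luminescence because luciferase stays unfolded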
TWEAK Fn14 block = inhibitors of TWEAK-Fn14 interaction signaling | inhibition, % at 10 µM | TWEAK-stimulated Fn14 reporter cells, luciferase luminescence, 8 h | 360,000 tested, 2% active | AID 1159606; in the data active means inhibition above about 50%
Starred values were filed as active, the others as inactive; nt = not tested or not shown; ! = not active in a repeat.

SMILES	TROY NFkB inh	LMP1 NFkB inh	HSF1 inhib	HSF1 activator	HSP90 refold inh	TWEAK Fn14 block
COc1ccc2c(Cl)cc(NC(=O)Nc3c(C)cccc3C)nc2c1	19	-4	nt	nt	nt	-9
C=C1C(=O)OC2C1CCC(C)=C1C(=O)C3OC3(C)C12 (stereo not given)	41	25	nt	nt	nt	95*
COCCNC(=O)C1CCCN(C(=O)Cc2ccc(F)cc2)CC1 (stereo not given)	-15	nt	nt	nt	nt	5
Cn1c(COc2ccccc2)nnc1SCC(=O)Nc1nnc(C2CC2)s1	-9	5	nt	nt	nt	-9
COC(=O)[C@]12CCCCC=C1N(Cc1ccco1)C(=O)[C@H](CC(=O)NCC13CC4CC(CC(C4)C1)C3)C2	-9	nt	nt	nt	nt	8
O=C(N/N=C\c1cn(-c2ccccc2)nc1-c1ccccc1)c1ccc2c(c1)OCO2	-9	2	13	16	0	43
COc1ccc(NC(=O)c2cc(-c3ccccc3O)n[nH]2)cc1Cl	-24	4	7	2	0	1
CCOC(=O)/C(=C\c1cccc(O)c1)c1nc2sc(C)c(C)c2c(=O)[nH]1	37	3	114	161*	5	101*
CCOC(=O)c1ccc(NC(=O)C2CCCN(S(=O)(=O)c3ccc(F)cc3)C2)cc1 (stereo not given)	45	18	-2	1	-1	58*
Cc1cc(/C=C2/C(=O)N(C)C(=S)N2C)ccc1N1CCCC1	-41	-54	39	74*	-4	-36
O=C(COc1ccc(Cl)cc1)OCc1ccc(Cl)cc1	-10	1	nt	nt	nt	9
Cc1[nH]c2ccccc2c1/C=N/Nc1ccccn1	nt	nt	-3	5	-2	nt
Cc1ccc(C(C(=O)NC2CCCCC2)N(Cc2cccnc2)C(=O)c2csnn2)cc1 (stereo not given)	11	-13	1	11	1	92*
CC(=O)NC(c1ccc(C)cc1)c1cc([N+](=O)[O-])c2cccnc2c1O (stereo not given)	12	26	-3	-9	-4	5
CC(=O)c1ccc(OC2(C)CCN(Cc3cc4ccccc4[nH]3)C2)cc1 (stereo not given)	-7	nt	nt	nt	nt	-1
COc1ccc(C(C)(NC(C)=O)c2nc(-c3ccccc3OC)cs2)cc1 (stereo not given)	5	nt	nt	nt	nt	-10
CC(=O)Nc1ccc(-c2ccnc3c2CC(C)(C(=O)NCc2ccc(N4CCN(C)CC4)cc2)O3)cc1 (stereo not given)	-12	nt	nt	nt	nt	-2
CC(C)(C)n1nnnc1C(c1cc2ccccc2o1)N1CCN(C(=O)OCc2ccccc2)CC1 (stereo not given)	11	nt	nt	nt	nt	-17
O=C(Oc1ccc(N(C(=O)c2ccncc2)S(=O)(=O)c2cccs2)cc1)c1ccncc1	40	5	1	-18	-3	33
COC(=O)C(=Cc1ccc(OCc2ccc([N+](=O)[O-])cc2)c(OC)c1)C(=O)OC	57*	13	181	278*	-1	91*
NC(=O)c1ncn([C@@H]2O[C@H](CNCc3ccccc3C#Cc3ccccc3)[C@@H](O)[C@H]2O)n1	-5	-1	nt	nt	nt	17
COc1cc(NC(=O)c2cccc3c(-c4cccnc4)coc23)cc(OC)c1OC	68*	nt	nt	nt	nt	80*
O=C(Nc1nc2ccccc2[nH]1)C1CC1	-11	-9	4	18	3	-15
CC(Sc1ccc(S(=O)(=O)N2CCCCC2)cn1)C(N)=O (stereo not given)	-5	-6	nt	nt	nt	9
COc1ccc(NS(=O)(=O)c2ccc3nc(COc4ccc5ccccc5c4)[nH]c3c2)cc1	40	-1	-81*	-84	-1	48
SMILES	TROY NFkB inh	LMP1 NFkB inh	HSF1 inhib	HSF1 activator	HSP90 refold inh	TWEAK Fn14 block
COc1cc(/C=C/[N+](=O)[O-])ccc1OC(=O)/C=C/c1ccc(F)cc1	-1	-4	60	70*	10	-8
CCOC(=O)c1ccc(Oc2nc(SC)nc(N(C)C)n2)cc1	nt	-6	2	7	0	73*
Nc1ncn([C@@H]2O[C@H](CO)[C@@H](O)[C@H]2O)c(=O)n1	28	-51	13	17	nt	72*
COc1ccccc1-n1cc([C@@H]2C[C@H]3CN(c4ccccc4)C(=O)[C@]34CCCN24)cn1	40	60*	3	-9	4	80*
c1ccc(CNc2ncnc3ccccc23)cc1	28	22	-19	-10	2	52*!
N#CCSc1ccccc1NC(=O)CN1C(=O)C(=O)N(Cc2ccccc2)C1=O	-5	-11	nt	nt	nt	13
Cc1cccc(NC(=O)c2cccc(NC(=O)Cc3cccs3)c2)c1	-60	-15	9	6	-1	-20
CCCCC(=O)OCC(=O)C1(O)Cc2c(O)c3c(c(O)c2C(OC2CC(NC(=O)C(F)(F)F)C(O)C(C)O2)C1)C(=O)c1c(OC)cccc1C3=O (stereo not given)	-9	48*	nt	nt	nt	-199
CC(=O)N(C)c1ccc(C=C2C=Cc3ccccc32)cc1	71*	3	nt	nt	nt	79*
COc1ccc(N2CC(C)(C)[C@H](CC(=O)Nc3ccccc3)C2=O)cc1	-7	-8	nt	nt	nt	5
O=C(Cn1ccc2ccccc2c1=O)NCCC(=O)Nc1ccc2c(c1)OCCO2	36	21	-15	-21	0	57*
O=C(OCC(=O)N1CCOCC1)c1ccccc1Cc1ccccc1	-35	-39	27	74*	11	17
CC(C)(C)NC(=O)c1cccc(NC(=O)Cc2cccs2)c1	-9	3	-78*	-83	-3	12
COCCNC(=O)Cn1nc(-c2ccccc2F)ccc1=O	6	-7	3	6	2	51*
C=C(C)c1cccc(C(C)(C)NC(=O)Nc2cc(C)ccn2)c1	52*	2	5	-1	-6	44
CN(C)CCN1C(=O)c2cccc3cc([N+](=O)[O-])cc(c23)C1=O	-89	58*	nt	nt	nt	-125
CCOC(=O)CCCNS(=O)(=O)c1c(C)ccc2nsnc12	20	4	-89*	-91	2	-1
Cc1ccc(C(=O)N/C(=C\c2ccc(-c3cc(Cl)ccc3Cl)o2)C(=O)NCc2cccnc2)cc1	10	5	-2	19	-3	30
CC(=O)/C(=N\Nc1ccccc1Cl)Sc1cccc2cccnc12	2	-2	131	143*	-1	-18
COc1ccc(Nc2oc(COc3ccc(C)cc3)nc2C#N)cc1	-3	20	22	15	-2	69*
Fc1ccc(Nc2nc(N3CCOCC3)c3ccccc3n2)cc1	12	4	-16	-6	nt	10
OC[C@@H]1CN(Cc2ccco2)C[C@H](n2cnc3c(N4CCOCC4)ncnc32)O1	-6	nt	nt	nt	nt	-6
CCN(CC)CCNc1nc2ccccc2n1C	0	-6	15	57*	-3	7
O=C(NCC1CCCCC1)c1ccc2nc([C@@H]3O[C@H](CO)[C@@H](O)[C@H]3O)[nH]c2c1	3	nt	nt	nt	nt	-7
COc1ccc(/C(C)=N/NC(=S)NCc2ccco2)cc1	-10	-1	48	73*	2	-9
COc1ccc(CN(Cc2cc3cc(OC)c(OC)cc3[nH]c2=O)C(=O)NC2CCCCC2)cc1	25	1	nt	nt	-1	9
